Type in all cases: functional
In assay [1] the target is Solute carrier family 2, facilitated glucose transporter member 1 (Homo sapiens) (UniProt P11166). The assay can be described thus: ST_JUDE_LEISH: Cytotoxicity at 2uM final concentration against transgenic Leishmania Mexicana promastigotes LmGLUT1 that are glucose transport deficient and complemented with the human glucose transporter GLUT1. Activity is measured by DNA content using SYBR green in vitro.

For assay [2], the target named is Hexose transporter 1 (Plasmodium falciparum) (UniProt O97467). The assay can be described thus: ST_JUDE_LEISH: Cytotoxicity at 2uM final concentration against transgenic Leishmania Mexicana promastigotes LmPfHT that are glucose transport deficient and complemented with the Plasmodium falciparum hexose transporter. Activity is measured by DNA content using SYBR green in vitro.

Assay [3] deals with Glucose transporter (Leishmania mexicana) (UniProt O61059). Description: ST_JUDE_LEISH: Cytotoxicity at 2uM final concentration against transgenic Leishmania Mexicana promastigotes LmGT2 that are glucose transport deficient and complemented with the L. Mexicana glucose transporter 2. Activity is measured by DNA content using SYBR green in vitro.

Structures are written as SMILES.

Sequence of Solute carrier family 2, facilitated glucose transporter member 1 (Homo sapiens) (P11166 whole entry): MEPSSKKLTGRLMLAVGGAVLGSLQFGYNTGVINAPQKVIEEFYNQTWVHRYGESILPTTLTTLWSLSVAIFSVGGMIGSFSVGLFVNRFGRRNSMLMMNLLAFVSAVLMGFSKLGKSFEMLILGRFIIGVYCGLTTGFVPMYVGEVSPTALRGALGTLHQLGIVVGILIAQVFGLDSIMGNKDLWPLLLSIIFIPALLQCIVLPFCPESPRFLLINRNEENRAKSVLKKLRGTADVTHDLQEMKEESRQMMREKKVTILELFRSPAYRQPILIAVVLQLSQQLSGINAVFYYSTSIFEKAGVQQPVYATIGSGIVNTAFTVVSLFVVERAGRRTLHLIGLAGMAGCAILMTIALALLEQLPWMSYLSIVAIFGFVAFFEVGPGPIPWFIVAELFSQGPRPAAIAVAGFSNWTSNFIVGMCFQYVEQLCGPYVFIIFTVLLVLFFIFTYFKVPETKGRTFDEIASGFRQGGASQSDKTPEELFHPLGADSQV

A word on the inhibition: it is the change of the read-out against control, counted positive when it falls. As for `COc1ccc(S(=O)(=O)Nc2cc(Br)cc3c2OCCC3)cc1N1CCN(C(=O)C(Cl)(Cl)Cl)CC1`, the figures for the inhibition in assay [1], in assay [2] and in assay [3] were -1.16%, -1.14% and -0.3%, respectively.

For the compound `COc1ccc(O)cc1Cc1cnc2nc(N)nc(N)c2c1C`, the inhibition in assay [1] is -0.06%; in assay [2], 1.16%; in assay [3] it was 0.83%.

For the compound `CN(C)CCN1CCN(Cc2cccc(-c3csc(-c4nc5ccccc5[nH]4)c3)c2)CC1`, the inhibition in assay [1] came to 0.51%; in assay [2], 2.44%; in assay [3] it was 2.16%.

Consider `Cc1cc(OCCCN2CCC(NS(=O)(=O)c3cccc(Br)c3)CC2)c2ccccc2n1`, for which the values for the inhibition in assay [1], in assay [2] and in assay [3] were 10.9%, 9.48% and 9.99%, respectively.

In the case of `COc1ccc(CCn2c(=N)c(C(=O)NCc3ccc(C)cc3)cc3c(=O)n4ccccc4nc32)cc1`, the inhibition was 3.94% in assay [1], 3.72% in assay [2] and 3.95% in assay [3].

As to `Cc1[nH]c(C)c(-c2ccc(-c3ccc(Cl)cc3)cc2)c(=O)c1Cl`, the inhibition is -0.9% in assay [1], 0.3% in assay [2] and 1.13% in assay [3].

The record behind these values is ChEMBL document CHEMBL3433997, “St. Jude Leishmania screening dataset” (2016).
